# Data published in PubChem BioAssay (EPA / NIEHS).
# Where “and” joins values, the source holds several entries; their conditions need not be identical. Equal entries are not always repeated. Results filed as inconclusive are left out. Calls of active or inactive are those of the source. How the source made its calls: active means hit-call score of the fitted dose curve at least 0.9, where 1 is the maximum; inconclusive means response in the unintended direction; inactive means score below 0.9.
# System: zebrafish Estrogen Receptor (ER2a), gene 317734
# Experiment: ATG_zfER2a_XSP2: Attagene TRANS-FACTORIAL Multi-Species (XSP2) HepG2 Assay for zebrafish Estrogen Receptor (ER2a) (AID 2283818);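 further: hits raise reporter mRNA so AC50 reflects activation of zebrafish ER2a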
# How it was run: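 Multiplexed trans-reporter readout: RT-PCR then capillary electrophoresis of reporter transcripts after 24 h compound treatment. Human HepG2 carries transfected zebrafish ER2a-Gal4 chimera; 3 nM 6-alpha-fluorotestosterone plus 1.5 nM norgestrel present. Induction scored against DMSO.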
Structure (SMILES),AC50,outcome
O=c1c(-c2ccc(O)cc2)coc2cc(O)ccc12,385 nM (active) and 164 nM (active),
CCCOC(=O)c1ccc(O)cc1,51 µM (active) and 3.49 µM (active),
CCC(C)(C)C1CCC(O)CC1 (stereo not drawn),,inactive
C#C[C@]1(O)CC[C@H]2[C@@H]3CCC4=CC(=O)CC[C@@H]4[C@H]3CC[C@@]21C,83.4 nM (active),
Oc1cc2ccccc2c2ccccc12,,inactive
c1ccc2c(c1)ccc1ccccc12,,inactive
O=C(O)Cc1cc(I)c(Oc2cc(I)c(O)c(I)c2)c(I)c1,,inactive
CC[C@H](c1ccc(O)cc1)[C@@H](CC)c1ccc(O)cc1,0.124 nM (active),
